# The list is not random: actives were taken first. Their share in the collection is about 22%.
# Shiga inhibitor – inhibitors of Shiga toxin in Vero cells; Vero cells, Shiga toxin protein synthesis inhibition reporter; inhibition, % at 38.7 µM; actives 9.2% (n = 290,000); in the data active = inhibition mostly above about 28%, no sharp cut-off; inactive = mostly below about 43%; also: 0% is about no effect
# Cycloheximide cs – counter-screen hit for Shiga toxin inhibitors, cycloheximide. actives 12% (n = 300,000). max response, %. cell reporter, cycloheximide protein synthesis inhibition counterscreen; in the data active = max response mostly above about 13%, no sharp cut-off; inactive = mostly below about 14%; also: read at 38.3 µM for the half of the compounds with a filed dose; 0% is about no effect
# Pf growth 96h – P. falciparum growth inhibition at 96 hour, primary screen for plastid delayed-death inhibitors; P. falciparum luciferase reporter growth, 96 h; Potency, µM (titrated, usually from 28.7 µM), without a hit: top-dose activity change, negative = inhibition, usual class: inhibitors; actives 6.9% (n = 320,000); also: potency is read from the fitted curve at half-maximal effect; % is scaled to controls: 0 for no effect and ±100 for the full control effect
#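 Compounds incubated with erythrocytes infected by luciferase-expressing P. falciparum (2% hematocrit, 0.05% parasitemia final) for 96 hours, 37 C in 5% CO2. Growth inhibition scored as decreased luciferase luminescence.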
# LmPK inhibitor – inhibitors of Leishmania mexicana pyruvate kinase; Q27686; purified LmPK, Kinase-Glo ATP luminescence, 1 h; Potency, µM (titrated, usually from 57.5 µM), inactives show at the top dose activity change, negative = inhibition, most hits filed as inhibitors; actives 0.37% (n = 290,000); AID 1721; also: potency is read from the fitted curve at half-maximal effect; % is scaled to controls: 0 for no effect and ±100 for the full control effect
# Target sequence (Q27686 whole entry, looked up): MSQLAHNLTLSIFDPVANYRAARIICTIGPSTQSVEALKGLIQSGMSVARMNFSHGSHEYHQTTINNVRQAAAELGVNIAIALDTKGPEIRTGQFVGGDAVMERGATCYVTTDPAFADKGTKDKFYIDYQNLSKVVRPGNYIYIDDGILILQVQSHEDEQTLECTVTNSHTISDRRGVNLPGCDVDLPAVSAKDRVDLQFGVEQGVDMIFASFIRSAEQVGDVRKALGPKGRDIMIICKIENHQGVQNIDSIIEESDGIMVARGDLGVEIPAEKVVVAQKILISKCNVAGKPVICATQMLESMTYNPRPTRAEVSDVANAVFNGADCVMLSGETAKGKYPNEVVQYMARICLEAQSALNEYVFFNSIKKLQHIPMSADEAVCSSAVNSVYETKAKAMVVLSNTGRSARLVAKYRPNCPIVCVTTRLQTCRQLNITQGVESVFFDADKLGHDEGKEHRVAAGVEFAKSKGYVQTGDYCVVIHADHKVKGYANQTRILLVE
#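 0.1 nM LmPK, 0.5 mM PEP, 0.1 mM ADP; 50 mM imidazole pH 7.2, 7 mM MgCl2, 50 mM KCl; 1 h RT. Kinase-Glo luminescence readout, normalized to no-enzyme (full inhibition) and uninhibited wells.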
# Pf growth 48h – P. falciparum growth inhibition at 48 hours (one generation); P. falciparum luciferase growth in erythrocytes, 48 h; Potency, µM (series often up to 28.7 µM), for inactives: at the highest dose activity change, negative = inhibition, usual class: inhibitors; actives 5.9% (n = 310,000); also: potency is read from the fitted curve at half-maximal effect; % is scaled to controls: 0 for no effect and ±100 for the full control effect
#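 Luminescence readout; reporter = integrated firefly luciferase in P. falciparum. RBC culture at 2% hematocrit, 0.1% parasitemia final, 37 C/5% CO2; decreased signal taken as growth inhibition.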
# * marks the source's active call; other numbers are inactive results; u = inconclusive; x = no result shown. Unless noted, calls follow the shape of the dose curve; as a rule, active = well fitted inhibition curve with a large enough effect; inconclusive = small, poorly fitted or top-dose-only effect, or another doubt; inactive = no such curve, though single readings can be large or run the other way.
SMILES,Shiga inhibitor,Cycloheximide cs,Pf growth 96h,LmPK inhibitor,Pf growth 48h
CCCCCNC(=O)Cn1c(=O)c2c(ncn2CC(C)C)n(Cc2ccccc2)c1=O,-8.4,-2.9,0.0%,1.1%,u
COc1ccc(Cn2nnnc2CN2CCc3ccccc3C2)cc1,-14.7,-6.9,13.1µM*,2.3%,x
Cc1cccc(NC(=S)NC(=O)CCc2ccccc2)c1,72.1*,17.5*,u,-0.5%,16.5%
COc1ccc(OCCC(=O)OCC(=O)NCc2ccccc2)cc1,-1.6,-3.0,29.1%,2.6%,7.8%
CCOC(=O)C1CCCN(C(=O)c2cn(C)c(=O)c3cc(OC)c(OC)cc23)C1 (centres undefined),-3.3,-3.7,6.57µM*,5.0%,-6.8%
O=C(Nc1nnc(Cc2c[nH]c3ccccc23)s1)c1ccc(Cl)cc1Cl,34.7*,17.1*,-16.4%,-7.1%,9.9%
O=C(O)C1(Cc2nc3ccccc3[nH]2)CCCC1,-13.1,-3.8,29.2%,-1.3%,31.7%
Cc1ccc2cc(C)c3nnc(SCC(=O)c4cccs4)n3c2c1C,26.0,37.5*,50.7%,0.5%,-1.4%
C=CCn1c(=O)c2ccccc2n2c(SC(C)C(=O)Nc3nc(-c4ccccc4)cs3)nnc12 (centres undefined),10.5,-5.1,u,4.9%,10.4µM*
COc1ccc([C@]2(C(C)C)ON(c3ccccc3C(F)(F)F)C2=O)cc1,x,x,2.08µM*,x,1.04µM*
COc1ccc(NC(=O)c2ccc(S(=O)(=O)N3CCOCC3)cc2)c(OC)c1,14.9,0.8,4.65µM*,-0.9%,-3.6%
CN(C)C(=O)c1cc(C(=O)c2ccc(F)cc2Cl)c[nH]1,73.4*,49.7*,51.1%,-1.9%,x
O=C(CSc1nnc(-c2ccc(O)cc2)o1)NNC(=O)c1ccncc1,2.0,-3.4,51.1%,-1.9%,18.4%
C=CCn1c(-c2ccc(N)cc2)nc2ccccc21,49.9*,17.4,116.3%,3.1%,x
COc1ccccc1NC(=O)CN1CC(=O)Nc2ccccc21,-8.9,-1.8,u,2.0%,-14.3%
CCOC(=O)COc1ccccc1/C=N/O,-18.4,-3.6,0.0%,-0.9%,-2.8%
CN(C)c1cc[n+](CC(=O)Nc2ccc(Oc3ccccc3)cc2)cc1,-5.3,0.7,u,4.9%,u
C=CCSc1ncc(CO)n1Cc1ccccc1,12.1,-4.5,-20.2%,2.5%,4.0%
COc1ccc(CCNC(=O)c2ccc3c(c2)N(Cc2ccc(C)cc2)CCS3)cc1OC,12.6,-1.6,-20.6%,3.6%,10.4µM*
CC(=O)Nc1ccc(NC(=O)C(C)Oc2ccc(Cl)cc2Cl)cc1 (centres undefined),-11.5,-1.9,26.0%,4.6%,u
CCC(=O)n1nc(-c2ccc(Cl)cc2)nc1N,28.1,14.0,u,-4.6%,25.5%
Cc1ccc[n+](CC(=O)c2ccc(-c3ccccc3)cc2)c1,-8.6,-1.5,u,-4.9%,-28.4%
Cc1ccc(S(=O)(=O)NCC(=O)NCC(=O)N(C)Cc2ccc3ccccc3c2)cc1C,15.8,-3.0,-15.0%,-15.5%,-22.9%
CCOc1ccc(-c2n[nH]c(C)c2Oc2ccccc2OC)c(O)c1,-4.4,-1.8,x,2.0%,4.15µM*
C#Cc1ccc([C@@H]2C=C(C(=O)OCC=C)O[C@H](OCc3ccc(CO)cc3)C2)cc1,23.2*,30.8*,u,2.1%,u
CC(=O)c1ccc(N2CCN(C(=O)c3cccc(Oc4ccccc4)c3)CC2)cc1,35.2,35.1*,u,0.3%,-27.8%
CSc1nc(N(C)NC(=O)c2ccccc2)c2ccccc2n1,-8.2,-0.7,u,-0.9%,u
CC(C)(CO)NC(=O)c1ccc2nc(Cc3cccc(Cl)c3)oc2c1,25.7*,26.1*,169.2%,2.9%,12.6%
O=C(O)c1cccc(-c2ccc(/C=N/n3cnc4sc5c(c4c3=O)CCCC5)o2)c1,22.1,7.3,19.1%,12.4%,5.0%
CCc1nc(SCc2ccc([N+](=O)[O-])cc2)n[nH]1,76.0*,35.7*,u,0.1%,58.0%

# Source: PubChem (National Center for Advancing Translational Sciences (NCATS))
